Y pestis TopoI: Yersinia pestis topoisomerase I inhibitors, primary screen, biochemical, cleavage product accumulation, plate reader, single point | 360,000 compounds, 0.064% hits | AID 504884, 2011 | Y. pestis Topo-I cleavage product accumulation | activity, % at 10 µM | DNA topoisomerase I (Yersinia pestis CO92); in the data active = activity above about 50%, passing the limit was not always enough
TcdB inh: TcdB glycohydrolase inhibitors, primary screen, biochemical, single point, plate reader; 350,000 compounds, 0.24% hits; AID 652162, 2013; TcdB glycohydrolase enzymatic assay; inhibition, % at 9.99 µM; Toxin B (Clostridioides difficile), P18177; in the data active = inhibition above about 10%
Mtb FBA inh: Mtb FBA enzyme inhibitors, primary screen, biochemical, fluorescence, strain H37Rv; Fructose-bisphosphate aldolase (Mycobacterium tuberculosis (strain ATCC 25618 / H37Rv)), …; purified M. tuberculosis FBA, fluorescence read-out; inhibition, % at 1 µM; 360,000 compounds, 2.3% hits; AID 588726, 2011; in the data active = inhibition above about 27%;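 also: 0% = vehicle and 100% = reference inhibitor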
PrPC surface inh: inhibitors of human cell surface prion protein PrPC, primary screen, cell-based, TR-FRET; TR-FRET read-out; inhibition, % at 13.8 µM; 370,000 compounds, 0.43% hits; in the data active = inhibition above about 24%; also: 0% = median of the test wells and 100% = reference compound wells
GDH-TPI inh: GDH-TPI coupling enzyme inhibitors, primary screen, artefact control for M. tuberculosis FBA inhibitor project, biochemical, absorbance, full deck | inhibition, % at 4.8 µM | GDH-TPI coupled enzyme counterscreen, NADH absorbance | 360,000 compounds, 1.2% hits; in the data active = inhibition above about 30%;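 also: 0% = DMSO wells and 100% = wells lacking the enzyme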
The depositor's hits bear a star. Compounds with a hit are over-represented: about 3.2% of the library has one in this group of screens.

Screening COc1ccc(C2Nc3ccccc3C(=O)N2NC(=O)c2ccccc2)cc1OC (stereo unspecified) returned Y pestis TopoI 8, TcdB inh 0, Mtb FBA inh 7, PrPC surface inh -4 and GDH-TPI inh 2.
For COc1cc(/C=N/NC(=O)c2ccc(NC(=O)C3CCCCC3)cc2)ccc1O the results were Y pestis TopoI -4, TcdB inh 2, Mtb FBA inh -2, PrPC surface inh -7 and GDH-TPI inh 35*.
`C[C@H](NC(=O)C[C@H]1C=C[C@H](NC(=O)CN2CCOCC2)[C@@H](CO)O1)c1ccccc1` gave TcdB inh -1.
Screening CCCCn1c(NS(=O)(=O)c2ccccc2)c(S(=O)(=O)c2ccc(C)cc2)c2nc3ccccc3nc21 returned Y pestis TopoI -7, TcdB inh 1, Mtb FBA inh 4, PrPC surface inh -9 and GDH-TPI inh 15.
Screening COc1cccc(Oc2c(C)oc3c(CN4CCOCC4)c(O)ccc3c2=O)c1 returned Y pestis TopoI 3, TcdB inh -1, Mtb FBA inh 142*, PrPC surface inh -1 and GDH-TPI inh 23.
Cc1ccc(C2C(C#N)=C3N=C(N)c4ccccc4N3C3=C2C(=O)CCC3)cc1 (stereo unspecified) was read as Y pestis TopoI 3, TcdB inh 1, Mtb FBA inh -3, PrPC surface inh -1 and GDH-TPI inh 31*.
For CCc1ccc(/C=N/Nc2ncnc3nc[nH]c23)cc1 the results were Y pestis TopoI -8, TcdB inh 1, Mtb FBA inh 3, PrPC surface inh -5 and GDH-TPI inh 71*.
COc1cc(/C=C(/C#N)c2ccccc2)ccc1Oc1ccc([N+](=O)[O-])cn1 was read as Y pestis TopoI 1, Mtb FBA inh -1, PrPC surface inh -6 and GDH-TPI inh 18.
`C[C@H]1CN([C@@H](C)CO)C(=O)c2cc(NS(=O)(=O)c3ccc(F)cc3)ccc2O[C@@H]1CN(C)CC1CC1` gave TcdB inh 0.
For Cc1cccc(N2CCN(C(=O)COc3ccc4ccc(=O)oc4c3)CC2)c1C the results were Y pestis TopoI 23, TcdB inh 2, Mtb FBA inh 1, PrPC surface inh 6 and GDH-TPI inh -6.
Screening O=C(N/N=C/c1cccnc1)c1cccc(N2CCCC2=O)c1 returned Y pestis TopoI 1, TcdB inh 0, Mtb FBA inh -6, PrPC surface inh -8 and GDH-TPI inh -5.
`CCN1CCN(c2nc(N)c([N+](=O)[O-])c(Nc3cccc(C)c3)n2)CC1` gave Y pestis TopoI -3, TcdB inh 2, Mtb FBA inh 1, PrPC surface inh -13 and GDH-TPI inh 35*.
`CO[C@@H]1CN(C)C(=O)c2ccc(NS(C)(=O)=O)cc2OC[C@@H](C)N(Cc2cncnc2)C[C@H]1C` gave TcdB inh 0.
O=C(c1ccco1)c1cc2c(ccc3ccccc32)oc1=O was read as Y pestis TopoI -5, Mtb FBA inh 4, PrPC surface inh -1 and GDH-TPI inh 14.
Cc1cccc(-n2c(=O)c(C#N)cc3c(=O)n4ccccc4nc32)c1 was read as Y pestis TopoI 5, Mtb FBA inh active, PrPC surface inh -16 and GDH-TPI inh 5.
CCOC(=O)c1c(NC(=O)CCc2ccc(CC)o2)sc(C)c1C was read as Y pestis TopoI 57*, TcdB inh 0, Mtb FBA inh 1, PrPC surface inh 6 and GDH-TPI inh 5.
`O=C(NC1CC1)c1ccc(-c2cnc3cccnn23)cc1` gave Y pestis TopoI -1, TcdB inh 2, Mtb FBA inh active, PrPC surface inh -17 and GDH-TPI inh 20.
Screening CC(=O)c1ccc(N2CCN(S(=O)(=O)c3ccc4c(c3)C(Cl)(Cl)C(=O)N4)CC2)cc1 returned Y pestis TopoI 49, TcdB inh 0, Mtb FBA inh 0, PrPC surface inh -8 and GDH-TPI inh 32*.
Screening Cc1cc2[nH]c(=O)c(=O)[nH]c2cc1S(=O)(=O)NC1CCCCC1C (stereo unspecified) returned Y pestis TopoI 10, Mtb FBA inh 32* and GDH-TPI inh 21.
`CCCCc1cc(=O)oc2cc(OCC(=O)NC3CCN(Cc4ccccc4)CC3)ccc12` gave Y pestis TopoI 19, TcdB inh 0, Mtb FBA inh 1, PrPC surface inh -1 and GDH-TPI inh 11.
Screening COc1ccc2sc3ccccc3c(=O)c2c1 returned Y pestis TopoI 4, Mtb FBA inh 7, PrPC surface inh 9 and GDH-TPI inh 10.
O=C(CSc1nc2nc(-c3cccs3)cc(C(F)(F)F)c2c(=O)[nH]1)Nc1ccc(F)c(F)c1 was read as Y pestis TopoI 7, TcdB inh -2, Mtb FBA inh 20, PrPC surface inh 4 and GDH-TPI inh 11.
Screening NN=C(c1ccccc1)c1ccccc1 returned Y pestis TopoI -2, TcdB inh 1, Mtb FBA inh 0, PrPC surface inh -3 and GDH-TPI inh 14.
For O=c1c(-c2nc3ccccc3s2)cccn1Cc1ccccc1 the results were Y pestis TopoI -3, Mtb FBA inh 194*, PrPC surface inh -8 and GDH-TPI inh 21.
For Cc1ccc(CNC(=O)c2cc3c(=O)n4ccccc4nc3n(CC3CCCO3)c2=N)cc1 (stereo unspecified) the results were Y pestis TopoI 15, Mtb FBA inh active and GDH-TPI inh 3.
For COc1ccc2c(c1)CCCC(Br)C2=O (stereo unspecified) the results were Y pestis TopoI 0, TcdB inh -1, Mtb FBA inh -2, PrPC surface inh 3 and GDH-TPI inh -1.
For C[C@@H]1CN([C@H](C)CO)S(=O)(=O)c2ccc(-c3ccncc3)cc2O[C@@H]1CN(C)Cc1ccc(Oc2ccccc2)cc1 the results were TcdB inh 11*.
CCOC(=O)/C(C#N)=C1/C=CN(C)C(C)=N1 was read as Y pestis TopoI -2, Mtb FBA inh -2, PrPC surface inh -1 and GDH-TPI inh 67*.
`CCOC(=O)c1sc(=S)n(-c2ccccc2)c1N` gave Y pestis TopoI -4, Mtb FBA inh -3, PrPC surface inh -18 and GDH-TPI inh 34*.
N#C/C(=C\c1ccc(N2CCOCC2)o1)C(=O)Nc1ccc(O)cc1 was read as Y pestis TopoI -1, TcdB inh 19*, Mtb FBA inh -45, PrPC surface inh -47 and GDH-TPI inh 2.
`Cc1cccn2c(=O)cc(COC(=O)C(C)Oc3ccccc3)nc12` (stereo unspecified) gave Y pestis TopoI -1, TcdB inh 3, Mtb FBA inh 4, PrPC surface inh -6 and GDH-TPI inh 4.

Bioassay records: PubChem, several laboratories
